# NadD block: blocks S. aureus nicotinate mononucleotide adenylyltransferase. actives 0.78% (n = 360,000). purified NadD enzyme, colorimetric absorbance read-out. inhibition, % at 20 µM; in the data active = inhibition above about 26%
# NPR2 activator: GC-B (human) receptor activation; activation, % at 10 µM; AID 1920062; HEK293-GC-B cells, CNP EC30, cGMP TR-FRET; 0% at EC30 CNP, 100% saturating CNP; actives 0.11% (n = 370,000);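 active = activation at 10 µM reaching about 35% in either raw or pattern-adjusted values, limit read from the data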
# Neddyl block: inhibitors of human cullin neddylation. TR-FRET cullin neddylation, biochemical. inhibition, % at 25 µM. AID 651699. actives 0.58% (n = 360,000); in the data active = inhibition above about 36%
# NPR1 activator: GC-A (human) enzyme activation; HEK293 GC-A cells, cGMP TR-FRET, EC30 ANP; 0% at EC30 ANP, 100% saturating ANP; activation, % at 10 µM; actives 0.14% (n = 370,000); in the data active = activation above about 40%
# Numbers without * were called inactive; i = inactive; nt = no result given. The list is not random: actives were taken first. Their share in the collection is about 1.5%.
SMILES,NadD block,NPR2 activator,Neddyl block,NPR1 activator
CCOc1ccc(-n2c(SCC(=O)Nc3ccc(S(=O)(=O)Nc4nccs4)cc3)nnc2-c2ccco2)cc1,nt,2,nt,0
Nc1c(C(=O)NCC2CCCO2)sc2nc3c(c(-c4ccco4)c12)CC/C3=C\c1ccco1 (configuration not stated),93*,-5,-14,-15
CCn1cc(C(=O)NCCC(C)C)c(=O)c2cc(F)c(N3CCN(C)CC3)cc21,-8,2,44*,7
COCCCNC(=O)C[C@H]1C[C@@]2(C(=O)OC)C(=C[C@H](C3CCCC3)O[C@@H]2C)N(Cc2ccco2)C1=O,nt,-2,nt,-8
Cc1ccc(-c2csc(NC(=O)CN3C(=O)CCC3=O)n2)cc1,-7,4,-17,55*
O=C(COC(=O)Cn1cnc2ccccc21)Nc1cc2c(cc1Cl)C(=O)c1ccccc1C2=O,39*,-4,-54,7
Cc1cc(/C=C2\C(=N)N3N=C(C(C)C)SC3=NC2=O)c(C)n1Cc1ccccc1,-6,6,0,4
CCOC(=O)C(C)Sc1nc(-c2ccco2)cc(C(F)(F)F)c1C#N (configuration not stated),20,-3,41*,-7
Cc1ccnc(NS(=O)(=O)c2ccc(N3C(=O)c4ccccc4C3=O)cc2)n1,1,-1,-5,-1
Cn1c(=NC(=O)CCS(=O)(=O)c2ccccc2)sc2cc(F)ccc21,2,35,-389,62*
Nc1nccnc1C(=O)OCC(=O)NCCc1ccc(S(N)(=O)=O)cc1,14,-3,63*,1
Cc1ccc2c(c1)C1CS(=O)(=O)N(Cc3ccccc3)C(=O)N1C2 (configuration not stated),nt,3,nt,-3
CC(=O)Nc1ccc2nsnc2c1,2,-1,33,3
Cc1ccc(C)c(S(=O)(=O)ON2C(=O)c3ccccc3C2=O)c1,-1,4,19,16
Cc1ccc(/C=C2/SC(=S)N(c3ccc(S(=O)(=O)Nc4nccs4)cc3)C2=O)cc1,62*,-2,-5,-11
CCN(CC)c1ccc(/C=N/NC(=O)Cc2nnc(NC(=O)Nc3ccccc3)s2)cc1,48*,-2,38,-7
CCN1C(=O)N[C@H]2C[C@@H](c3ccccc3)[C@@H](C)[C@@H](C(=O)N3CCCC3)C[C@H]21,nt,6,nt,3
OCCCNc1ncnc2c1[nH]c1ccccc12,-8,-3,27,-5
CCn1c(C)cc(/C=C2\NC(=O)N(Cc3ccc(Cl)cc3)C2=O)c1C,19,49*,16,19
Cc1ccccc1OCC(=O)Nc1sc(C(=O)Nc2cccc(C)c2C)c(C)c1C#N,9,-9,i,56*
O=C(CCN1CCN(c2ccccc2)CC1)c1ccc(Cl)cc1,-3,-4,-1,44*
COc1ccc(C(=O)NC(=S)NNC(=O)c2ccccc2C)cc1,3,2,41*,1
CCN(CC)CCCNC(=O)CSc1nnc(-c2ccncc2)n1-c1ccc(OC)cc1,nt,-1,nt,4
O=C(Nc1c(-c2ccccc2)nc2ncccn12)c1ccccc1,nt,-7,nt,2
CN(C)c1ccc(Cc2cc3c(O)ccc(O)c3cc(Cc3ccc(N(C)C)cc3)c2=O)cc1,68*,-8,-18,-34
SMILES,NadD block,NPR2 activator,Neddyl block,NPR1 activator
CC(C)(C)OC(=O)NCc1ccc(NC(=O)c2nc[nH]c2C(=O)NCCCCNC(=O)c2[nH]cnc2C(=O)Nc2ccc(CNC(=O)OC(C)(C)C)cc2)cc1,24,nt,28,nt
CC(C)(C)C(=O)COC(=O)CNC(=O)c1ccc(Oc2ccccc2)cc1,-3,-1,5,42*
CCn1cc(C(=O)O)c(=O)c2cc(F)c(N3CCN(C(=S)NC(=O)c4ccc(F)cc4)CC3)cc21,4,1,35,-1
Fc1cccc(F)c1/C=C/c1ccc2ccccc2n1,-7,-5,-6,-1
COc1ccc(NS(=O)(=O)c2cc(N=Nc3c(O)[nH]c(=O)[nH]c3=O)ccc2OC)cc1Br,17,-1,-40,-1
Cc1cc(/C=C2\SC(=Nc3ccccc3)NC2=O)c(C)n1-c1ccc(S(N)(=O)=O)cc1,46*,3,27,-10
CCCOc1ccc(NC(=O)C2CC(=O)N/C(=N/N=C(C)/C=C/c3ccc(N(C)C)cc3)S2)cc1 (configuration not stated),56*,-7,26,-3
O=C(/C=C(\Nc1cccc(OC(F)F)c1)c1ccccc1)c1ccccc1,nt,-2,nt,1
CS(=O)(=O)c1sc(C#N)c2c1C(=O)CC(c1ccccc1)C2 (configuration not stated),-4,48*,-241,-3
Cc1c(C(N)=O)sc2nc(-c3ccccc3)cn12,4,74*,-4,4
Cc1nc2c(n1O)CCC/C2=N\O,5,0,-3,6
COc1ccc(OC)c(CN2C(=O)COc3ccccc3C2c2nnnn2C2CCCC2)c1 (configuration not stated),nt,-13,nt,-15
Cc1cccc2cc(/C=C3\N=C(c4ccccc4)OC3=O)c(N3CCOCC3)nc12,32*,6,-68,-1
COc1ccc(-c2nnc(SCC(=O)NN=Cc3c(O)ccc4ccccc34)n2-c2ccc(OC)cc2)cc1,nt,-8,nt,-2
COc1ccc2c(c1)c1ncn(CCN3CCCC3)c(=O)c1n2C,-7,-3,nt,0
O=C(CCN1CCN(c2ccc([N+](=O)[O-])cc2)CC1)c1ccc(Cl)cc1,-3,-9,-20,63*
COc1ccc(-c2ccc3c(c2)S(=O)(=O)c2cccc(C(=O)NCCOc4ccccc4)c2C3=O)cc1OC,11,nt,-28,nt
COC(=O)C1=CC(=O)C=C(OC)[C@@]12Oc1cc(C)cc(OC)c1C2=O,nt,34,nt,79*
CC(c1ccc(NC(=O)OC(C)(C)C)cc1)c1cn(C)c2ccccc12 (configuration not stated),nt,1,nt,0
COc1cc2c(cc1OC)CN(CCC(=O)c1ccc(Br)cc1)CC2,-4,-11,nt,42*
O=C1/C(=C\c2ccccn2)SC(=S)N1c1ccc(S(=O)(=O)Nc2nccs2)cc1,44*,4,-10,-7
COc1ccc2cc3cc(C(=O)N4CCCCCC4)oc3nc2c1,0,nt,63*,nt
COc1ccccc1N=Nc1ccc(O)c2ncccc12,31*,4,-55,-5
O=C1C=CC(=O)c2c(O)c(N3CCN(CCO)CC3)c(Cl)c(O)c21,50*,-2,-11,-5
Cc1cc(N=Nc2ccc(C)c(N=Nc3cc(C)c(N)cc3N)c2)c(N)cc1N,30*,-4,-68,2
C#CCOCCOCCOCCNc1nc(N2CCN(C(=O)CCCCCCCCCCNC(=O)[C@H](CCCCN)n3cc(C[C@@H](C)CC)nn3)CC2)nc(N2CCN(C(=O)CCCCCCCCCCNC(=O)[C@H](CCCCN)n3cc(C[C@@H](C)CC)nn3)CC2)n1,48*,nt,13,nt
Nc1nc2ccccc2[nH]1,-5,3,2,1
